{"source": "the supplement of paper PMC10105736", "binders": {"B1": {"name": "spir (protein)", "chain": "MTEHQAEEQADTPPTKVKATPTPTPSGKFKDAKEDAFLSTSPDSANGDAQHKLPADQLAMSSSAHPQQAGQARPLILQAFHRCSSPEQCVTLHDILDSFKAPLSEDQAWALIHQFAGLYHQVAVQAHTCAADYEAALPTGFELHFHRDGSVHFSGPDQLTPKEQLQQEQIPLPPQHDVIVDQPDHSASSSGDSSVINRAFDNSNHHHHHQHHHPPLVVSHRKIISELAEIVYTALDYNLPEDEECQVSQELENLFNFMTADETDDDCIDEGIDEGDKRWDDESEEERNDTKELEHIIETCRNHIKTTLPENHYRAVCRALVTETIELRVFLQQVLNNEAGAEKLIKASESSATTQQELAKLGFNDWARFWVQVIDELRRGVRLKKSNHERTPIEYELTPYEILMGDIRAKKYQLRKVMVNGDIPPRVKKDAHAMILEFIRSRPPLKKASDRQLGPPRMCEPSPREQLMESIRKGKELKQITPPEAPTLRERVLPSANSTLSRSRQRLIKVDFSKFQDDDLFYDENSISSSHSTAATHQHHPHFAEMHRCSQPKMPPYPFGGYMVPSQARQDCRETASLMRPRRTMEPAKQVPPPEEPSFTKDEYHKFYDTALESYDLATQCESRRASLRRHTIVGCQSNLDETHSMPPTRPESRQSDDVSKETPKRSPAEQTHPSDEGSSTSSLGPWNKSFMDKQTWMERGDDRLSVTLAEIVHIRSVMTKAELEGLPMDVRVKEDVEKRRVCFLCLRTRFSFFGPWGIQCKLCQRTVCAKCYTKMRIPSEHFRNVPLVLISPSLLSSPASSSTPSPSHHAQQAHSSSTGNIMDDQFPKSLIERLLRSESDRKTRSTVGSAPSSPKHQRSNMSTPGISVGPGASSSSAAATGQAVEALHDQATMSSSYSAAMRPSGVHQQQKQHYNNAMSRSMEGPRSLPVHSPAYRPLSNNSTLERKSRFSRGFNLFSSGSHLAQTQEQKENLRGEQVTVCNDCQGLVNEITSSVKQKRSSARNRTIQNLTLDLTPVWK"}, "B2": {"name": "TfIIB (protein)", "chain": "MASTSRLDNNKVCCYAHPESPLIEDYRAGDMICSECGLVVGDRVIDVGSEWRTFSNEKSGVDPSRVGGPENPLLSGGDLSTIIGPGTGSASFDAFGAPKYQNRRTMSSSDRSLISAFKEISSMADRINLPKTIVDRANNLFKQVHDGKNLKGRSNDAKASACLYIACRQEGVPRTFKEICAVSKISKKEIGRCFKLTLKALETSVDLITTADFMCRFCANLDLPNMVQRAATHIAKKAVEMDIVPGRSPISVAAAAIYMASQASEHKRSQKEIGDIAGVADVTIRQSYKLMYPHAAKLFPEDFKFTTPIDQLPQM"}, "B3": {"name": "stas (protein)", "chain": "MSYCSGVAISADEGITMRNGRAKALQEHSPDQVATPLLPQVPPQEQQDLNPQQQQQQQQQQQATPQKQAMSADEKKATKKSLVIVAGIFVASLVTMCYVYAIFPELNASEKQHLKIPRDIQDAKMLAKVLDRYKDMYYFEVMFGVVVAYVFLQTFAIPGSLFLSILLGFLYKFPIALFLICFCSALGATLCYTLSNLVGRRLIRHFWPKKTSEWSKHVEEYRDSLFNYMLFLRMTPILPNWFINLASPVIGVPLHIFALGTFCGVAPPSVIAIQAGKTLQKMTSSSEAFSWTSMGILMACACASLLPGLLKNKFKHKKEA"}, "B4": {"name": "ATPsynF (protein)", "chain": "MAFGDYPAEYNPKVHGPYDPARFYGKADVPFGQVKLGEIGAWLGRRNKTPNAVAGAVSRAWWRWQHKYVFPKRAGIAPFFQLTVASMTFFYLINYTKLKHHRNYKYH"}, "B5": {"name": "Crk (protein)", "chain": "MDTFDVSDRNSWYFGPMSRQDATEVLMNERERGVFLVRDSNSIAGDYVLCVREDTKVSNYIINKVQQQDQIVYRIGDQSFDNLPKLLTFYTLHYLDTTPLKRPACRRVEKVIGKFDFVGSDQDDLPFQRGEVLTIVRKDEDQWWTARNSSGKIGQIPVPYIQQYDDYMDEDAIDKNEPSISGSSNVFESTLKRTDLNRKLPAYARVKQSRVPNAYDKTALKLEIGDIIKVTKTNINGQWEGELNGKNGHFPFTHVEFVDDCDLSKNSTEIC"}, "B6": {"name": "ATPsynCF6 (protein)", "chain": "MLSQSLLSGMRVLRTEARRNFGIVAPALNKASDPIQQLFLDKVREYKQKSAGGKLVDSNPDIERELKTELDRVAKQFGSDGKTDMLKFPEFQFPDVKVDPITQAPQ"}, "B7": {"name": "spin (protein)", "chain": "MSLKHQKQSYQPLPTAAAMDNPAMIQSSGSSGSSSSEEGGSREDVANLSPLGLPTTYSSQQLMPSDTDSMEEERHRLRPHHHHHHPLGEHHHIPGIPPSAVVPSRLSSVGRSQWFTVTVLCFVNLINYMDRFTIAGVLTDVRNDFDIGNDSAGLLQTVFVISYMVCAPIFGYLGDRYSRPWIMAVGVGLWSTTTLLGSFMKQFGWFIAFRALVGIGEASYSTIAPTIISDLFVHDMRSKMLALFYFAIPVGSGLGYIVGSKTAHLANDWRWALRVTPILGIVAVFLILLIKDPVRGHSEGSHNLEATTYKQDIKALVRNRSFMLSTAGFTCVAFVAGALAWWGPSFIYLGMKMQPGNENIVQDDVAFNFGVITMLAGLLGVPLGSFLSQYLVKRYPTADPVICAFGLLVSAPLLTGACLLVNSNSVGTYALIFFGQLALNLNWAIVADILLYVVVPTRRSTAEAFQILISHALGDAGSPYLVGAISEAIMKHLHKNPSDSGLTTELRSMSQVAGSAISNATQVIAEATTSLMETARSSASQEYSDVEQFEGLQYALFSTSFVEVLGGIFFIFTACFIIKDKYNATRGLQDATAQQQQRDERGQIA"}, "B8": {"name": "CycA (protein)", "chain": "MASFQIHQDMSNKENPGIKIPAGVKNTKQPLAVIGGKAEKNALAPRANFAVLNGNNNVPRPAGKVQVFRDVRNLNVDENVEYGAKKSNVVPVVEQFKTFSVYEDNNDTQVAPSGKSLASLVDKENHDVKFGAGQKELVDYDLDSTPMSVTDVQSPMSVDRSILGVIQSSDISVGTETGVSPTGRVKELPPRNDRQRFLEVVQYQMDILEYFRESEKKHRPKPLYMRRQKDISHNMRSILIDWLVEVSEEYKLDTETLYLSVFYLDRFLSQMAVVRSKLQLVGTAAMYIAAKYEEIYPPEVGEFVFLTDDSYTKAQVLRMEQVILKILSFDLCTPTAYVFINTYAVLCDMPEKLKYMTLYISELSLMEGETYLQYLPSLMSSASVALARHILGMEMWTPRLEEITTYKLEDLKTVVLHLCHTHKTAKELNTQAMREKYNRDTYKKVAMMESVEMSKDDFDQLCEAYNCKQKEDEHQQPDINTKSNVNLFYKF"}, "B9": {"name": "Arp6 (protein)", "chain": "MANAVVVLDNGAHTAKVGLANQDEPHVVPNCIMKAKSERRRAFVGNQIDECRDTSALYYILAFQRGYLLNWHTQKTVWDYIFSKDGIGCSLENRNIVITEPQMNFQSIQEATLEILFEEYKVDGVYKTTAADLAAFNYVADSEERTTMESLNCIIIDVGYSFTHVVPFVLGRRVLQGIRRIDMGGKALTNQLKELISYRHLNVMDESHVVNQIKEDVCFVAEDFKQAMQVHYSEEKRREVTVDYVLPDFTTVKRGYVRVPGKPREDEEQQQMVSLCNERFTVPELLFNPSDIGVQQVGIPEAVADCLKACPWEAHRELLLNILIVGGSAQFPGFLPRLKRDLRALVPDDLEVSLICPEDPVRYAWYGGKEVATSPNFEEFVYTQDDYEEYGFQGINQR"}}, "assay_in_all_cases": "MAPPIT interaction score (arbitrary units); higher = stronger binary interaction signal, active = hit call of the paper", "key": {"Acp1": {"molecular_target": "Acp1", "settings": "pair source set: RRS", "experimental": "(§1)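 MAPPIT in HEK293T cells: Drosophila bait and prey ORFs (from the FlyBi ORF collection) were co-transfected in quadruplicate, with two wells stimulated by erythropoietin. Interaction-dependent JAK-STAT activation was read out with a STAT-responsive firefly luciferase reporter. Positive calls use the 99th percentile of random reference set (RRS) scores within each batch […]. Batches Dvs01 and Dvs02 used the N-N configuration and Dvs04 the N-C configuration. Pairs come from FlyBi screens, CuraGen, DPiM, Finley Y2H, Lit-BM-16, Lit-BS-16 and RRS.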"}, "AP-1mu": {"molecular_target": "AP-1mu", "settings": "MAPPIT configuration: N-C; pair source set: screen_4", "experimental": "as §1"}, "HLH54F": {"molecular_target": "HLH54F", "settings": "MAPPIT configuration: N-N; pair source set: Curagen_low_conf", "experimental": "as §1"}, "ATPsynC": {"molecular_target": "ATPsynC", "settings": "MAPPIT configuration: N-C; pair source set: screen_3", "experimental": "as §1"}, "ATPsyndelta": {"molecular_target": "ATPsyndelta", "experimental": "as §1"}, "CG15572": {"molecular_target": "CG15572", "settings": "MAPPIT configuration: N-C; pair source set: screen_4", "experimental": "as §1"}, "CG42659": {"molecular_target": "CG42659", "settings": "MAPPIT configuration: N-C; pair source set: screen_3", "experimental": "as §1"}, "Polr3E": {"molecular_target": "Polr3E", "settings": "MAPPIT configuration: N-C; pair source set: screen_4", "experimental": "as §1"}, "ATPsynF": {"molecular_target": "ATPsynF", "settings": "MAPPIT configuration: N-N; pair source set: DPIM", "experimental": "as §1"}, "CG17377": {"molecular_target": "CG17377", "settings": "MAPPIT configuration: N-C; pair source set: screen_4", "experimental": "as §1"}, "Mst87F": {"molecular_target": "Mst87F", "settings": "MAPPIT configuration: N-N; pair source set: screen_2", "experimental": "as §1"}, "lawc": {"molecular_target": "lawc", "settings": "MAPPIT configuration: N-C; pair source set: screen_3", "experimental": "as §1"}, "ATPsyngamma": {"molecular_target": "ATPsyngamma", "settings": "MAPPIT configuration: N-N; pair source set: DPIM", "experimental": "as §1"}, "ATPsynG": {"molecular_target": "ATPsynG", "settings": "MAPPIT configuration: N-N; pair source set: Lit-BS-16", "experimental": "as §1"}, "sle": {"molecular_target": "sle", "settings": "MAPPIT configuration: N-N; pair source set: Lit-BS-16", "experimental": "as §1"}}, "note": "A number with no mark means an inactive call.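 The calls were made as follows: active = MAPPIT score above the 99th percentile of random reference set scores in the same batch; inactive = at or below it.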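 Also: HEK293T cells with Epo stimulation, STAT-responsive firefly luciferase reporter, fold induction versus unstimulated cells divided by the larger fold induction of two negative controls lacking either bait or prey.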"}
{"binder": "B1", "values": [{"measurement": "MAPPIT interaction score", "setting": "Acp1; MAPPIT configuration: N-C", "value": -0.762}, {"measurement": "MAPPIT interaction score", "setting": "Acp1; MAPPIT configuration: N-N", "value": 0.149}]}
{"binder": "B2", "values": [{"measurement": "MAPPIT interaction score", "setting": "AP-1mu", "value": 1.05}, {"measurement": "MAPPIT interaction score", "setting": "HLH54F", "value": -0.376}]}
{"binder": "B3", "values": [{"measurement": "MAPPIT interaction score", "setting": "ATPsynC", "value": 0.0375}]}
{"binder": "B4", "values": [{"measurement": "MAPPIT interaction score", "setting": "ATPsyndelta; MAPPIT configuration: N-N, pair source set: DPIM", "value": 0.173}]}
{"binder": "B5", "values": [{"measurement": "MAPPIT interaction score", "setting": "ATPsyndelta; MAPPIT configuration: N-C, pair source set: screen_4", "value": 2.72}, {"measurement": "MAPPIT interaction score", "setting": "CG15572", "value": 0.475}, {"measurement": "MAPPIT interaction score", "setting": "CG42659", "value": 0.17}, {"measurement": "MAPPIT interaction score", "setting": "Polr3E", "value": 2.44}]}
{"binder": "B6", "values": [{"measurement": "MAPPIT interaction score", "setting": "ATPsynF", "value": -0.221}]}
{"binder": "B7", "values": [{"measurement": "MAPPIT interaction score", "setting": "AP-1mu", "value": 2.01}, {"measurement": "MAPPIT interaction score", "setting": "CG17377", "value": 1.62}, {"measurement": "MAPPIT interaction score", "setting": "Mst87F", "value": 2.13}, {"measurement": "MAPPIT interaction score", "setting": "lawc", "value": 1.7}]}
{"binder": "B8", "values": [{"measurement": "MAPPIT interaction score", "setting": "ATPsyngamma", "value": 1.52}]}
{"binder": "B9", "values": [{"measurement": "MAPPIT interaction score", "setting": "ATPsynG", "value": 0.0569}, {"measurement": "MAPPIT interaction score", "setting": "sle", "value": -0.421}]}
